Cav3 T inh – inhibitors of human Cav3.2 T-type calcium channel | O95180 | Cav3.2-expressing cells, Fluo-4 calcium fluorescence FDSS; hits give low values | B-score at 10 µM | 100,000 compounds, 4% hits;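 active = single-dose well whose peak fluorescence ratio is a statistical outlier from its plate by either plate-standardised score or position-corrected B-score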
CYP2C9 act – CYP2C9 (human) activation. activation factor at 5 µM. recombinant CYP2C9, luciferin-H conversion, luminescence; hits give high values; factor 1 = untreated enzyme, 0 = blocked. AID 1024. 96,000 compounds, 1.4% hits. P11712;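 active = activation factor of 2 or more for CYP2C9 at a 5 µM dose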
Target sequence (P11712 whole entry, looked up): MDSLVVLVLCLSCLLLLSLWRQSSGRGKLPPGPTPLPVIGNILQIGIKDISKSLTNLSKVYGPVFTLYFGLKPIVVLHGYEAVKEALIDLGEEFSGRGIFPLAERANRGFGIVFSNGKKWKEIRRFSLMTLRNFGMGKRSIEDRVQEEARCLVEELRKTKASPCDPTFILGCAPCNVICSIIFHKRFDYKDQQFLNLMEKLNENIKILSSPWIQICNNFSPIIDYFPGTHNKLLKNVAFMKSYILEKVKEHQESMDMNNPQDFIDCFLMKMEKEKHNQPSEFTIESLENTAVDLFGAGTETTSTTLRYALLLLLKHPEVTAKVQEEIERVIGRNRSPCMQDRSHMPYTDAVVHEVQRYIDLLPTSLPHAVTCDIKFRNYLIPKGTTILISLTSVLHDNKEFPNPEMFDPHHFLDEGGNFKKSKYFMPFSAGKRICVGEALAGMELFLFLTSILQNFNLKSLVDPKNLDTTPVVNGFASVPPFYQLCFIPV
CYP2C19 inh – blocks human cytochrome P450 2C19; P33261; CYP2C19 Supersomes, luciferin-H EGE luminescence, 30 min; inhibition, % at 5 µM; 96,000 compounds, 21% hits; AID 778;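 active = CYP2C19 inhibition above a set limit at 5 µM in the primary screen, cut at about 50% in these data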
CYP2C9 inh – inhibitors of human CYP2C9; inhibition, % at 5 µM; CYP2C9 Supersomes, luciferin-H conversion, luminescence; P11712; 96,000 compounds, 20% hits; AID 777;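 active = blocking of liver enzyme CYP2C9 beyond about 50% at 5 µM, limit read from the data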
CYP2C19 act – cytochrome P450 2C19 (human) activation; 96,000 tested, under 10 active; recombinant CYP2C19, luciferin-H EGE luminescence; hits give high values; 0 = fully inhibited enzyme, 1 = untreated enzyme; P33261; activation factor at 5 µM;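 active = activation factor of at least 2 at 5 µM in the primary screen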
A number is an active result; i = inactive; nt = no result shown. An excerpt weighted towards active compounds, which were near 27% of everything screened.

SMILES | Cav3 T inh | CYP2C9 act | CYP2C19 inh | CYP2C9 inh | CYP2C19 act
O=C(Nc1ccc(O)c2c(=O)cc(-c3cccc(Cl)c3)oc12)c1ccc(F)cc1 | i | nt | nt | nt | nt
COC(=O)c1ccc(NC(=O)Nc2ccc(F)c(Cl)c2)cc1 | i | i | i | i | i
COc1ccccc1-c1nnc(SCc2nc3ccccc3[nH]2)n1C | i | i | 80 | i | i
COc1ccc(C2(C(=O)NCCCN(C)C)CCOCC2)cc1 | nt | i | i | i | i
CCOC(=O)c1ccccc1NC(=O)CSc1ccccc1 | i | nt | nt | nt | nt
Cc1ccc(C(C(=O)NC2CCCC2)N(C(=O)Cc2cccs2)c2ccc(C)c(C)c2)o1 (configuration not stated) | -2.31 | i | i | i | i
COc1cc(C)nc(NCc2ccccc2)n1 | i | i | 61 | i | i
CCOC(=O)C(NCc1ccco1)(NC(=O)c1ccc(OC)cc1)C(F)(F)F (configuration not stated) | i | i | i | i | i
COc1ccc2nc(N3CCC(C)CC3)c(C#N)cc2c1 | i | i | i | i | i
Cc1ccc(-c2noc(CN3CCN(C(c4ccccc4)c4ccccc4)CC3)n2)cc1 | i | i | i | i | i
O=C1CC(c2ccccc2)Oc2cc(O)cc(O)c21 (configuration not stated) | i | nt | nt | nt | nt
Cn1c(SCc2ccccc2)nnc1-c1c[nH]c2ccccc12 | i | i | i | i | i
COc1ccc(OC)c(NC(=O)Nc2cccc3ccccc23)c1 | i | i | i | i | i
COc1ccc(OC)c(C2=NOC(C(=O)NCCN3CCOCC3)C2)c1 (configuration not stated) | i | i | i | i | i
CCOC(=O)c1ccc(NC(=S)NCC(O)c2ccccc2)cc1 (configuration not stated) | nt | i | i | i | i
Cc1ccc(-n2c(-c3c(-c4ccccc4)noc3C)n[nH]c2=S)cc1 | i | i | 61.7 | 67.5 | i
COc1cccc(C2CC(c3ccccc3)n3ncnc3N2)c1 (configuration not stated) | i | i | 51 | i | i
CCS(=O)(=O)c1ccc2oc(SCC(=O)NC3CCCC(C)C3C)nc2c1 (configuration not stated) | i | i | 52 | i | i
O=C1CC2(CCCCC2)Oc2ccc(O)cc21 | i | i | 60 | i | i
Cn1c(C(C#N)C2=C(Cl)C(=O)N(c3ccccc3)C2=O)nc2ccccc21 (configuration not stated) | i | i | 78.4 | 91.5 | i
C=CCN1C(=Nc2cccnc2)SCC1(O)c1ccc(C)cc1 (configuration not stated) | i | i | 95 | 78 | i
Cc1cc(C)cc(-n2c(C)cc(C(=O)CSc3nnnn3C)c2C)c1 | i | i | 61 | 64 | i
CC1(C)c2ccccc2N2CCC(=O)NC21/C=C/c1ccco1 (configuration not stated) | i | i | 86 | 52 | i
CC(=O)Nc1ccc2c(c1)nc(CCN1CCN(C)CC1)n2C | i | i | i | i | i
Cc1ccccc1C(=O)OCCCN=C1NS(=O)(=O)c2ccccc21 | i | nt | nt | nt | nt
SMILES | Cav3 T inh | CYP2C9 act | CYP2C19 inh | CYP2C9 inh | CYP2C19 act
Cc1ccccc1CSc1nnc(-c2ccco2)n1Cc1ccco1 | i | i | 66 | i | i
CCOc1ccccc1N(CC(=O)Nc1ccc(S(=O)(=O)N2CCOCC2)cc1)S(=O)(=O)c1ccccc1 | i | i | i | i | i
O=C(Nc1cccnc1)c1ccc2snnc2c1 | i | i | i | i | i
CC(CCc1ccccc1)NC(=O)c1nnc(Cc2ccc(Cl)cc2)o1 (configuration not stated) | nt | i | i | i | i
O=S(=O)(CCc1nc2ccccc2s1)c1ccc(Cl)cc1 | i | i | i | i | i
Cc1cc(C)c(C(=O)CC2(O)C(=O)Nc3ccccc32)cc1C (configuration not stated) | i | i | 91.5 | i | i
Cc1ccc(C2=[N+]([O-])C3(CCCCC/C3=N\NC(N)=S)N(O)C2(C)C)o1 (configuration not stated) | nt | i | i | 74.4 | i
CCOC(=O)c1oc2ccccc2c1CN1CCN(c2ccccc2)CC1 | -4.77 | i | 51.7 | i | i
CC(=O)N1c2c(cc(Br)cc2S(=O)(=O)NCC2COc3ccccc3O2)CC1C (configuration not stated) | i | i | 65 | i | i
O=C(CCCc1c[nH]c2ccccc12)N1CCN(S(=O)(=O)c2cccs2)CC1 | i | i | i | i | i
Cn1c(=O)c2cc(NC(=O)c3ccccc3Cl)c(=O)oc2n(C)c1=O | i | i | i | i | i
CCc1cc(-c2n[nH]c(=S)n2-c2ccccc2C)cs1 | nt | i | i | 52 | i
COc1ccc(N(CC(=O)Nc2ccc3c(c2)OCCO3)S(=O)(=O)c2c(C)noc2C)cc1 | nt | i | i | i | i
